The text below walks through data of PubChem BioAssay (NCATS).

Several values for one entry are separate records, joined by “and”; a condition that tells them apart may be missing. Equal entries are not always repeated. Inconclusive results are not listed. Activity calls are given as the source filed them. Unless noted, calls follow the shape of the dose curve; as a rule, active = well fitted curve in the direction sought with a large enough effect; inconclusive = small, poorly fitted or top-dose-only effect, or another doubt; inactive = no such curve, though single readings can be large; an effect the other way counts as inactive or inconclusive.

Test [1] can be described thus: Cell Viability - Jurkat (AID 426;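 active = dose-dependent loss of cell ATP signal giving a full or clear fitted curve, ranked by lower potency value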; also: potency is read from the fitted curve at half-maximal effect). The following applies: qHTS. In a few lines: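 Cytotoxicity was scored as loss of cellular ATP, measured by luciferase-based luminescence, in Jurkat clone E6-1 cells after 40 h compound treatment; tamoxifen and doxorubicin served as positive controls.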
Background: Quantitative high-throughput screening tests each substance at several concentrations.

Test [2] in a line: Cell Viability - Hek293 (AID 427;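 active = compounds whose dose-response curve shows a full or clear partial loss of cell viability, called from curve shape rather than a numeric limit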;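 also: potency is read from the fitted curve at half-maximal effect; cells exposed to compound for 40 hours at 37 °C before reading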). The following applies: qHTS. In a few lines: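 HEK293 cells in complete medium were exposed to compound for 40 hr at 37 °C, then cellular ATP was read by CellTiter-Glo luminescence. Data were normalized to DMSO (basal) and 100 uM tamoxifen (100% inhibition), and AC50 came from Hill fits.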
Test [3] in a line: Cell Viability - HepG2 (AID 433; calls by dose curve; also: potency is read from the fitted curve at half-maximal effect). As to conditions: qHTS. In a few lines:
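Cytotoxicity is scored as loss of intracellular ATP in HepG2 cells exposed to compounds for 40 h. Concentration-response curves, normalized to DMSO and 100 uM tamoxifen, give AC50 values.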

The nature of test [4]: Cell Viability - HUV-EC-C (AID 542). Also: % is scaled to controls: 0 for no effect and ±100 for the full control effect; nearly all actives have a fitted effect of over 35% in size. As to conditions: HUV-EC-C endothelial cell viability, qHTS; series mostly up to 92.2 µM. In a few lines:
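Concentration-dependent ATP loss in HUV-EC-C cells is the measure. Exposure lasts 40 hr at 37 °C; luminescence follows CellTiter-Glo addition, and Hill fits give AC50.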

Test [5] can be described thus: Cell Viability - H-4-II-E (AID 543). Also: % is scaled to controls: 0 for no effect and ±100 for the full control effect; nearly all actives have a fitted effect of over 35% in size. The following applies: H-4-II-E rat hepatoma viability; series mostly up to 92.2 µM. In a few lines:
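AC50 from Hill-modelled qHTS concentration-response curves. H-4-II-E rat hepatoma cells in complete medium, 40 hr exposure at 37 °C, viability by CellTiter-Glo ATP luminescence.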

Test [6] is described as follows: Cell Viability - SH-SY5Y (AID 544). Also: nearly all actives have a fitted effect of over 55% in size. The following applies: SH-SY5Y neuroblastoma cell viability; series mostly up to 92.2 µM. In a few lines: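 Quantitative HTS in SH-SY5Y neuroblastoma cells, 40 hr treatment at 37 °C, ATP content by luciferase luminescence; AC50 from Hill fits.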
The nature of test [7]: Cellular Toxicity (caspase-3) SHSY5Y (AID 657). As to conditions: SH-SY5Y caspase-3 activation, DMSO zero, 10 µM staurosporine = 100%; series mostly up to 91.7 µM. In a few lines: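 Cells plated and incubated 5 h at 37 °C, dosed over a concentration range, incubated 16 h, then given Caspase-Glo 3/7 reagent for 1 h at room temperature before luminescence reading. Staurosporine (10 uM) defined full stimulation.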

A short description of test [8]: Cellular Toxicity (caspase-3) SK-N-SH (AID 661). The following applies: SK-N-SH caspase-3 activation, qHTS, DMSO as zero, staurosporine as full; series mostly up to 91.7 µM. In a few lines:
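Apoptosis readout in SK-N-SH neuroblastoma: Caspase-Glo 3/7 luminescence following 16 hr treatment in complete culture medium. Normalization used DMSO and 10 uM staurosporine controls.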

Test [9] can be described thus: Cellular Toxicity (caspase-3) H-4-II-E (AID 663).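 Also: cells exposed to compound for 16 hr before readout.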 As to conditions: H-4-II-E rat hepatoma; Potency: caspase-3 activation; series mostly up to 92.2 µM. In a few lines:
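H-4-II-E rat hepatoma, 1500 cells/well, 5 hr settle at 37 °C; compound 16 hr, 37 °C, complete medium; Caspase-Glo 3/7, 20 min RT; luminescence. DMSO = 0%, 100 uM tamoxifen = 100%; Hill-equation AC50.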

Test [10] is described as follows: Cellular Toxicity (caspase-3) N2a (AID 665).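 Also: compound exposure lasted 16 h at 37 °C before readout.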 The following applies: N2a cells, luminescence, normalized: DMSO 0%, 10 µM staurosporine 100%; series mostly up to 92.2 µM. In a few lines:
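Concentration-response qHTS: compound-induced caspase-3/7 luminescence in N2a cells (16 h, 37 °C), relative to DMSO and 10 uM staurosporine controls; AC50 obtained using the standard Hill equation.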

Test [11] in a line: Cellular Toxicity (caspase-3) NIH 3T3 (AID 666).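 Also: caspase signal read after 16 h compound exposure; 0% = DMSO basal and 100% = 100 µM tamoxifen stimulation.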 As to conditions: NIH 3T3 caspase-3 activation, apoptosis/toxicity, 0% DMSO, 100% is 100 µM tamoxifen; series mostly up to 92.2 µM. In a few lines: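 Activity: caspase-3/7 induction, NIH 3T3 cells, 16 hr treatment at 37°C, luminescent Caspase-Glo detection; AC50 via Hill equation.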
Test [12] is described as follows: MultiTox-Fluor Cytotoxicity Assay - LYMP1-001 - Dead Cells (AID 946).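 Also: 0% = DMSO and 100% = tetraoctylammonium bromide.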 As to conditions: LYMP1-001 lymphoblastoid cells, dead-cell protease fluorescence; series mostly up to 92.2 µM. In a few lines: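 LYMP1-001 lymphoblastoid cells (2500/well) treated 16 h at 37 C. Dead-cell protease cleavage of bis-AAF-R110 read at Ex/Em 485/520. Normalized to DMSO and 15 uM tetraoctylammonium bromide; AC50 from Hill fits.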

Test [13] in a line: Cell Viability - LYMP1-002 - Assay at 16 hr (AID 948).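 Also: 0% = DMSO alone and full effect = 92 µM tetraoctylammonium bromide.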 As to conditions: LYMP1-002 lymphoblastoid cell viability; series mostly up to 92.2 µM. In a few lines: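 Acute cytotoxicity is scored as a concentration-dependent fall in intracellular ATP in a human lymphoblastoid line (LYMP1-002) after 16 hr compound exposure at 37 C, measured by luciferase luminescence.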
Test [14] can be described thus: MultiTox-Fluor Cytotoxicity Assay - LYMP1-002 - Live Cells (AID 955). Also: % is scaled to controls: 0 for no effect and ±100 for the full control effect. The following applies: LYMP1-002 lymphoblastoid live-cell protease fluorescence viability; series mostly up to 46.1 µM. In a few lines: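 In this qHTS viability format, lymphoblastoid cells (LYMP1-002, human) received compound for 16 hr at 37 C. Fluorogenic GF-AFC cleavage by viable cells was detected at 405/510 nm after 1 h at room temperature.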

A short description of test [15]: MultiTox-Fluor Cytotoxicity Assay - LYMP1-003 - Dead Cells (AID 961).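 Also: 0% = DMSO and 100% = tetraoctylammonium bromide; nearly all actives have a fitted effect of over 70% in size.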 As to conditions: LYMP1-003 lymphoblastoid cells, dead-cell protease fluorescence; series mostly up to 92.2 µM. In a few lines: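 LYMP1-003 human lymphoblastoid cells (2500/well) exposed to compound 16 h at 37 C in complete medium; dead-cell protease read with bis-AAF-R110 fluorescence (Ex/Em 485/520) after 60 min at room temperature. Normalized to DMSO and 15 uM tetraoctylammonium bromide; AC50 from Hill fit.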

A short description of test [16]: Cell Viability - LYMP2-003 (AID 965).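 Also: cells exposed to compounds for 24 h before reading; 0% = DMSO only and full effect = 92 µM tetraoctylammonium bromide; nearly all actives have a fitted effect of over 50% in size.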 As to conditions: LYMP2-003 lymphoblastoid cell viability; series mostly up to 92.2 µM. In a few lines: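 Acute cytotoxicity is scored as a concentration-dependent drop in intracellular ATP, measured by luciferase luminescence in human lymphoblastoid cells treated for 24 hours at 37 C. AC50 values derive from Hill-equation modelling.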

A short description of test [17]: Cell Viability - LYMP2-020 (AID 986).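 Also: cells exposed to compound for 24 h at 37 °C; plate controls were DMSO only for no effect and tetraoctylammonium bromide at 92 µM for full effect; nearly all actives have a fitted effect of over 55% in size.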 The following applies: series mostly up to 92.2 µM. In a few lines:
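Cells at 2500 per well receive a 24 hr compound exposure at 37 C. Viability is measured as ATP-dependent luciferase luminescence, with AC50 modeled from qHTS concentration-response curves.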

The nature of test [18]: Cell Viability - LYMP2-022 (AID 987).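 Also: 0% = DMSO alone and full effect = tetraoctylammonium bromide at 92 µM; nearly all actives have a fitted effect of over 55% in size.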 The following applies: LYMP2-022 lymphoblastoid cell viability; series mostly up to 92.2 µM. In a few lines: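 In this qHTS cytotoxicity screen, compound titrations were incubated 24 hr at 37 C with human lymphoblastoid cells in complete medium. Luciferase-based ATP luminescence provided the viability signal.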
Test [19] is described as follows: Cell Viability - LYMP2-024 (AID 988).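 Also: plate controls were DMSO only for no effect and 92 µM tetraoctylammonium bromide for full effect; nearly all actives have a fitted effect of over 60% in size.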 As to conditions: LYMP2-024 lymphoblastoid cell viability; series mostly up to 92.2 µM. In a few lines: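 Cells at 2500 per well received compound for 24 hr after a 5 hr settling period. Viability was scored by CellTiter-Glo luminescence, with AC50 from Hill fits.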
Test [20] is described as follows: qHTS assay for small molecule antagonists of retinoid X receptor alpha signaling (AID 588546).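 Also: cells stimulated with 9-cis-retinoic acid as agonist; % is scaled to controls: 0 for no effect and ±100 for the full control effect.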 As to conditions: HEK293T RXRa-UAS-bla, beta-lactamase ratio, antagonist mode; measured here: W530 green channel, cytotoxicity proxy. In a few lines: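 Beta-lactamase reporter inhibition, read as CCF4 fluorescence ratio (ex 405, em 460/530 nm) after 2 h at RT. HEK293T UAS-bla cells, 2500/well, were stimulated with 9-cis-RA at 500 or 100 nM final alongside test compound for 18 h at 37 C.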

Regarding `CN(C)C=O`, the Potency in test [1], in test [2] and in test [3] was > 92 µM (inactive) each time. Moreover, the outcome in test [4], in test [7], in test [8], in test [10] and in test [11] was inactive. Further, the Potency entry in test [5], in test [6], in [9], in test [12], in test [13] and in test [14] was “inactive” each time. Further, the Potency result in [15], in test [16], in [17], in test [18] and in test [19] was “inactive” each time. For the same compound, the max response in test [20] was 4.64% and -5.61%.

Regarding `O=C1c2ccccc2C(=O)C1c1ccc2ccccc2n1`, the compound was classed as inactive in [4], in test [7], in test [8] and in test [10]. Also, the Potency result in test [6], in test [9], in test [12], in [13], in [14] and in test [15] was “inactive” each time. Further, the Potency entry in test [16], in test [17], in test [18] and in [19] was “inactive” each time. Further, the max response in test [20] was -3.83%.

As to `CCO`, the Potency in [1], in [2] and in [3] was > 92 µM (inactive) each time. Besides, the call in [4], in test [7], in [8], in test [10] and in test [11] was inactive. The Potency entry in test [5], in [6], in test [9], in test [12], in test [13] and in [14] was “inactive” throughout. Besides, the Potency entry in test [15], in test [16], in test [17], in test [18] and in test [19] was “inactive” throughout. The max response in test [20] is -7.92%.

Turning to `Cc1ccc([N+](=O)[O-])c(C)c1`, the Potency in test [1], in [2] and in test [3] was > 92 µM (inactive) in each case. For the same compound, the result in test [4], in test [7], in test [8], in test [10] and in [11] was inactive. The Potency entry in test [5], in test [6], in test [9], in test [12], in test [13] and in test [14] was “inactive” in each case. Besides, the Potency entry in test [15], in test [16], in [17], in [18] and in test [19] was “inactive” each time. Also, in test [20], the max response is -2.42% and -7.16%.

In the case of `COc1c2ccoc2cc2oc(=O)ccc12`, the Potency in [1], in test [2] and in [3] was > 92 µM (inactive) in each case. For the same compound, the outcome in test [4], in test [7], in test [8], in test [10] and in test [11] was inactive. In addition, the Potency entry in test [5], in test [6], in test [9], in test [12], in test [13] and in [14] was “inactive” throughout. Further, the Potency result in test [15], in [16], in test [17], in test [18] and in test [19] was “inactive” each time. The max response in [20] was -1.57%.

`O=[N+]([O-])c1cccc(Cl)c1Cl`: the Potency in test [1], in test [2] and in [3] was > 92 µM (inactive) throughout. Also, the result in test [4], in test [7], in test [8], in test [10] and in test [11] was inactive. Also, the Potency entry in [5], in [6], in test [9], in [12], in [13] and in test [14] was “inactive” in each case. For the same compound, the Potency result in [15], in [16], in test [17], in test [18] and in test [19] was “inactive” in each case. The max response in [20] was 3.16% and 3%.
